Most compounds without a hit are left out; they make up all but 27% or so of the library.
CYP2C19 inh: blockers of cytochrome P450 2C19 activity – biochemical, luminescence, ADME assay, primary screen | CYP2C19 Supersomes, luciferin-H EGE luminescence, 30 min | inhibition, % at 5 µM | 96,000 compounds, 21% hits | AID 778, 2007;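 active means CYP2C19 inhibition above a set limit at 5 µM in the primary screen, cut at about 50% in these data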;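 further: plate controls were negative control wells for no effect and 2.5 mM tranylcypromine positive control for full effect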
Cav32 inh: Cav3.2 calcium influx blockers – cell-based, Fluo-4 calcium fluorescence, FDSS, MLSMR library, primary screen. Cav3.2-expressing cells; stronger effect = lower value. B-score at 10 µM. 100,000 compounds, 4% hits;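 active means single-dose well whose peak fluorescence ratio is a statistical outlier from its plate by either plate-standardised score or position-corrected B-score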
CYP2C19 act: human CYP2C19 activators, primary screen, biochemical, luminescence | Cytochrome P450 2C19 (Homo sapiens), P33261 | recombinant CYP2C19, luciferin-H EGE luminescence; stronger effect = higher value; 0 = fully inhibited enzyme, 1 = untreated enzyme | activation factor at 5 µM | 96,000 tested, under 10 active | AID 1025, 2008;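 active means activation factor of at least 2 at 5 µM in the primary screen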;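 further: 0 = wells with 2.5 mM tranylcypromine and 1 = vehicle-only wells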
CYP2C9 activ: human CYP2C9 activators, primary screen, biochemical, luminescence; Cytochrome P450 2C9 (Homo sapiens), P11712; recombinant CYP2C9, luciferin-H conversion; stronger effect = higher value; factor 1 = untreated enzyme, 0 = blocked; activation factor at 5 µM; 96,000 compounds, 1.4% hits; AID 1024, 2008;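 active means activation factor of 2 or more for CYP2C9 at a 5 µM dose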;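 further: 0 = sulfaphenazole-blocked wells and 1 = vehicle-only wells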
Target sequence (P11712 whole entry, looked up): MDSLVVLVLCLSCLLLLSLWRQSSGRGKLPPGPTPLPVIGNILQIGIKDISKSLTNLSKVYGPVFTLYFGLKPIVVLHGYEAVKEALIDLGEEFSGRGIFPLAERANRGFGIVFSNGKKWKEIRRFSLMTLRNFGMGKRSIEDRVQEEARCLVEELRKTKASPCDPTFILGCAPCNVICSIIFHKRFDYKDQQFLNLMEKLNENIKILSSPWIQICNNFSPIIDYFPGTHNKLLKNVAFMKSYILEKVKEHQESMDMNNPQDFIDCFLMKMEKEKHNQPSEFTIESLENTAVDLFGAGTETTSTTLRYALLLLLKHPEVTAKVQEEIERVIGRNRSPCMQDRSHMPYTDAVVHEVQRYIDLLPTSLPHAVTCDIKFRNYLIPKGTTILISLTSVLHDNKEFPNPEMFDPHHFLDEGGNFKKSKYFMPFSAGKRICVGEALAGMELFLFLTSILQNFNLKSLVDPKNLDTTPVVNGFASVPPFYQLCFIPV
CYP2C9 inhib: blockers of cytochrome P450 2C9 activity – biochemical, luminescence, ADME assay, primary screen; CYP2C9 Supersomes, luciferin-H conversion; inhibition, % at 5 µM; 96,000 compounds, 20% hits;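 active means blocking of liver enzyme CYP2C9 beyond about 50% at 5 µM, limit read from the data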
Active calls of the source: *; nt = no result shown.

SMILES	CYP2C19 inh	Cav32 inh	CYP2C19 act	CYP2C9 activ	CYP2C9 inhib
CCN(CC(=O)Nc1ccc2c(c1)OCCO2)Cc1cc(=O)oc2c(C)c(C)ccc12	91.8*	0.432	0.1	0.2	83.9*
c1csc(-c2nc3nc4ccccc4nc3n2Cc2ccc3c(c2)OCO3)c1	90.1*	-3.19	0.1	0	96.3*
CCOC(=O)c1cc2c(C)nn(-c3ccccc3)c2s1	nt	-0.516	nt	nt	nt
COc1cccc(-c2nn(C)c3sc(C(=O)NCc4ccccn4)cc23)c1	12.7	1.41	0.9	0.5	49.8
Cc1ccc(C(=O)CSc2nnc(-c3ccccc3N)n2C)cc1	26.7	0.715	0.7	0.7	31.2
Cc1ccc(S(=O)(=O)N2CCCC2)cc1S(=O)(=O)N1CCCC1	51.9*	1.53	0.5	1.2	-16.5
O=C(COC(=O)c1ccco1)Nc1ccc2c(c1)OCO2	33.7	0.0082	0.7	0.9	9.1
O=C(Nc1ccccc1N1CCCC1)c1ccc2c(c1)OCO2	71.1*	-0.42	0.3	0.5	52.7*
Cn1nc(C(F)(F)F)c(C#N)c1N1CCN(c2cccc(C(F)(F)F)c2)CC1	14.9	0.62	0.9	0.8	17.3
CCN(CC)S(=O)(=O)c1cccc(-c2nnc(C(=O)c3ccc(C(F)(F)F)cc3)o2)c1	41.7	-0.519	0.6	0.6	40.1
Nc1nnc(CCOc2ccccc2Cl)s1	18.4	0.615	0.8	1	2.4
COc1ccccc1NC(=O)C1=C(C)NC(SCC(=O)c2ccccc2)=C(C#N)C1c1ccco1 (stereo not given)	54.8*	-3.04	0.5	0.2	78.4*
O=C(NCc1cccs1)C1CCCN(S(=O)(=O)c2cccc3cccnc23)C1 (stereo not given)	29.6	0.462	0.7	4.2*	-321.7
N#Cc1c(-c2ccccc2)c(-c2ccccc2)nn(CC(=O)NNC(=O)Nc2ccccc2)c1=O	25.3	nt	0.7	0.5	53.0*
Cc1nc([N+](=O)[O-])c(N2CCN(Cc3ccccc3)CC2)n1Cc1ccccc1	53.9*	-1.64	0.5	0.4	57.1*
N#Cc1nc(COc2ccc(Cl)cc2)oc1NCc1ccc2c(c1)OCO2	65.1*	-0.121	0.3	0.2	84.2*
OC1CN=C2C=CC=CN2C1 (stereo not given)	-2.7	-7.36*	1	0.9	7.5
Cn1c(=O)c2cc(S(=O)(=O)Nc3cccc(F)c3)ccc2n(C)c1=O	76.3*	0.559	0.2	0.2	83.2*
CCOC(=O)c1[nH]c2ccc(OC)cc2c1NC(=O)CCN1CCc2ccccc2C1	6.5	-0.105	0.9	0.8	20.9
COc1ccc(CNc2oc(C)nc2C#N)cc1	nt	-0.7	nt	nt	nt
CCC1=C(OC(=O)N(CC)CC)N2C(=O)OC(=NCC3CC3)[C@]2(Cc2ccccc2)[C@H]2C1=CC[C@H]1C(=O)NC(=O)[C@H]12	nt	-0.858	nt	nt	nt
CCn1c(SCC(=O)Nc2nc(C)cs2)nnc1-c1ccco1	38.0	0.19	0.6	1	3.3
COC(=O)c1cc(OC)c(OC)cc1NC(=S)N1CCN(C)CC1	64.9*	0.792	0.4	1	2.9
O=C(Nc1cccc(O)c1)c1ccc(Br)c(S(=O)(=O)N2CCCCC2)c1	0.4	-0.409	1	1	4.9
O=C(CSc1nnc(CN2CCOCC2)n1-c1ccccc1)N1CCc2ccccc21	26.7	0.424	0.7	0.4	63.3*
SMILES	CYP2C19 inh	Cav32 inh	CYP2C19 act	CYP2C9 activ	CYP2C9 inhib
FC(F)(F)c1ccccc1C1C2=C(Nc3ncnn31)c1ccccc1CCC2 (stereo not given)	25.2	-0.00796	0.7	0.9	8.0
CC(=O)C1=C(C)NC(C)=C(C(C)=O)C1c1ccc(-c2ccccc2Cl)o1	85.9*	-5.56*	0.1	0	97.2*
CC(C)CN(CC(C)C)S(=O)(=O)N1CCC(C(=O)NCc2ccccn2)CC1	-6.2	-0.0514	1.1	0.9	6.1
Cn1c(N)c(C(=O)COC(=O)c2ccc3c(c2)OCCO3)c(=O)n(C)c1=O	-2.4	-0.18	1	1	-3.6
CNC(=O)c1sc(N2N=C3/C(=C/c4ccccc4)CCCC3C2c2ccccc2)nc1C (stereo not given)	32.9	-4.38*	0.7	0.7	33.5
COCCN=C1Sc2nc3ccc(C)cc3cc2CN1Cc1ccco1	58.8*	-1.73	0.4	0.3	68.4*

Bioassay records: PubChem BioAssay, several laboratories
